Measurements reported in PubChem BioAssay.

The compounds below were run against Neurogenic locus notch homolog protein 2 (Homo sapiens) (UniProt Q04721) (assay: Notch2 binders on small-molecule microarrays, primary screen, biochemical, small-molecule microarray, 635 nm fluorescence, stem cell growth factors (AID 1073)). Conditions: Notch2 binding, higher = more signal.
Sequence of Neurogenic locus notch homolog protein 2 (Homo sapiens) (Q04721 whole entry, looked up): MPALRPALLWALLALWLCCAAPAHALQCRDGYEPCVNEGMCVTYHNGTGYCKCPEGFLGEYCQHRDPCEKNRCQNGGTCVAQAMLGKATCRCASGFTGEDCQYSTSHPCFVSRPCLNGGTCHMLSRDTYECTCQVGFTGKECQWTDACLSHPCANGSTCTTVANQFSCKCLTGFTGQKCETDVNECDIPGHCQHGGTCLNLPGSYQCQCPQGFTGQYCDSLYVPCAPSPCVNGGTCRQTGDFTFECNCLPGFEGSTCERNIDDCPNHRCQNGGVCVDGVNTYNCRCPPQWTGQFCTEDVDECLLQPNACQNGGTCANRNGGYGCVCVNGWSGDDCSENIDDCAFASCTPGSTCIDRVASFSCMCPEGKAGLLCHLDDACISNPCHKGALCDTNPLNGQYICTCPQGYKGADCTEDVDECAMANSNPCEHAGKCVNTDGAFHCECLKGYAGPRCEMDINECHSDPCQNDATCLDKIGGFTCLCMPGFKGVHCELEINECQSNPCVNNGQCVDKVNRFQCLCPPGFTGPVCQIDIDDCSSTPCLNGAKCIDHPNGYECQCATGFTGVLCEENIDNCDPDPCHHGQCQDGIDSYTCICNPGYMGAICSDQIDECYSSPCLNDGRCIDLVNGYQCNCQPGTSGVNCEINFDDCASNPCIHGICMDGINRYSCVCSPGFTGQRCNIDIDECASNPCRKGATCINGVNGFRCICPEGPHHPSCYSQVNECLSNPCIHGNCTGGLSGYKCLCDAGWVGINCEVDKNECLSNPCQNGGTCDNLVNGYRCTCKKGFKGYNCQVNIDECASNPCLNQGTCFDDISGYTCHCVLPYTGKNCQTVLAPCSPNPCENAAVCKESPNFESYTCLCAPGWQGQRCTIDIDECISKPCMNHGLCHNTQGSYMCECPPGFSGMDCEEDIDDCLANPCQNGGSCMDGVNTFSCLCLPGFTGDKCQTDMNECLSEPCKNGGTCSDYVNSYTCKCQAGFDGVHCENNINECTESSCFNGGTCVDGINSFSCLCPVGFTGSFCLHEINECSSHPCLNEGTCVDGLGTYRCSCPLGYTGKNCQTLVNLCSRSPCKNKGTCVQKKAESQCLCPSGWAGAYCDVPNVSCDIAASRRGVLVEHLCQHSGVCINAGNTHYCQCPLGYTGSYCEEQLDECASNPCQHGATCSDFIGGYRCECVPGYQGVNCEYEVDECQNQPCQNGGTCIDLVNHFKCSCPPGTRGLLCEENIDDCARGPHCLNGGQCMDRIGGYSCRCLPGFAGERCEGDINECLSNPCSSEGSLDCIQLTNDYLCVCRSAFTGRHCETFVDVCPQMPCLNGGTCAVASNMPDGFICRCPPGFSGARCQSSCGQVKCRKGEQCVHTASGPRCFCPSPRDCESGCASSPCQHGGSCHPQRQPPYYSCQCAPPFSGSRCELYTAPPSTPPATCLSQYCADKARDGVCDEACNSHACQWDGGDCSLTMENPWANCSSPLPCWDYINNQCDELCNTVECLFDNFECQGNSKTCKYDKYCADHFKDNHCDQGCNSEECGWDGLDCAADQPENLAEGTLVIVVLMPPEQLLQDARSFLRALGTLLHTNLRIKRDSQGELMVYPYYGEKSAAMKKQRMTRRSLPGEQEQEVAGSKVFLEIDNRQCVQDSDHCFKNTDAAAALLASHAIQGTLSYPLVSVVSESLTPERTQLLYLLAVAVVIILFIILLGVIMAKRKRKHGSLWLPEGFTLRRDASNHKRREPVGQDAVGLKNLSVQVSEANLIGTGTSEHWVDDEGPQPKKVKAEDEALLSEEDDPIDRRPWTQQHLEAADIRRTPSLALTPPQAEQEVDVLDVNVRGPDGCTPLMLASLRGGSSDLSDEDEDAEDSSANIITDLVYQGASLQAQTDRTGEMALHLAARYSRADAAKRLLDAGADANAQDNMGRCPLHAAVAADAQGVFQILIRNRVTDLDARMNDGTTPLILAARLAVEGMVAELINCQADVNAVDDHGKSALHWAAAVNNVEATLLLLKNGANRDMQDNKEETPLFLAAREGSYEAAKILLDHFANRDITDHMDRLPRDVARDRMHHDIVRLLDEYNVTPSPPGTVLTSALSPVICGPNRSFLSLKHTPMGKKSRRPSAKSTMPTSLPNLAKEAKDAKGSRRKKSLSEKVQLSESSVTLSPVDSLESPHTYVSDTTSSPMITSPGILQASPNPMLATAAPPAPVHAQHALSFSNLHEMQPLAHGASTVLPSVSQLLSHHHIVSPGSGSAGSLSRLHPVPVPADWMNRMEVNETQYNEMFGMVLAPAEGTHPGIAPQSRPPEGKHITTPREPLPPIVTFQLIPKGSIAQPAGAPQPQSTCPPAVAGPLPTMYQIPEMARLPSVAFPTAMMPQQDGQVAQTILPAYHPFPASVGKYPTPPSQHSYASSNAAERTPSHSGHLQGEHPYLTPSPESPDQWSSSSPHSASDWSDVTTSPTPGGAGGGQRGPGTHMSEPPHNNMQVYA

Compared with `CCOC(=O)C1=C[C@@H](C(C)C)N(S(=O)(=O)c2ccc(C)cc2)[C@H]1c1ccc(C(C)C)cc1`, `CCOC(=O)C[C@H]1[C@H](OC(=O)c2ccc(-c3ccccc3)cc2)[C@@H](NC(=O)c2ccc3ccccc3c2)c2cc(OCCCO)ccc2N1C(=O)Cc1ccc(OC)cc1` is lower in composite z-score: 1.52 for the first, 0.425 for the second.

First: CCOC(=O)C[C@H]1[C@H](OC(=O)c2ccccc2-c2ccccc2)[C@@H](NC(=O)c2ccc3ccccc3c2)c2cc(OCCCO)ccc2N1C(=O)c1ccc2ccccc2n1
Second: C=CCC(OC(C)=O)[C@@H]1[C@@H](N(Cc2cccc3ccccc23)C(=O)c2cccc3ccccc23)c2cc(OCCCO)ccc2N1C(=O)c1ccc2ccccc2n1 (stereo not given in full)
The composite z-score of the first is higher: 0.135 for the first, -0.0258 for the second.

First: COCCOC(=O)N1C(=O)[C@@]2(c3cc(C#CC4=CCCCC4)ccc31)[C@H](C(=O)NC[C@H](O)c1ccccc1)[C@H]1C(=O)O[C@H](c3ccccc3)[C@H](c3ccccc3)N1[C@@H]2c1ccc(O)cc1
Second: O=C1O[C@@H](c2ccccc2)[C@@H](c2ccccc2)N2[C@@H](c3ccc(OCCO)cc3)[C@]3(C(=O)Nc4ccc(C#CC5=CCCCC5)cc43)[C@@H](C(=O)O)[C@H]12
The composite z-score of the first is lower: 1.23 for the first, 1.48 for the second.

Compared with `C=C(COC)C(=O)CC[C@H](OC(C)=O)c1cccc(OCCO)c1`, `COCCOC(=O)N1C(=O)[C@@]2(c3cc(C#CCC(C(=O)OC)C(=O)OC)ccc31)[C@H](C(=O)N1CCCCCCC1)[C@H]1C(=O)O[C@H](c3ccccc3)[C@H](c3ccccc3)N1[C@@H]2c1ccc(OCCO)cc1` is higher in composite z-score: -0.844 for the first, 1.32 for the second.

First: N[C@@H](Cc1ccccc1)Cn1cc(-c2ccccc2)nn1
Second: CCCCC=C[C@@H](NC(=O)c1ccco1)c1ccccc1
The composite z-score of the first is lower: 0.0615 for the first, 0.929 for the second.
